{"source": "PubChem BioAssay AID651800", "about": "(The Scripps Research Institute Molecular Screening Center, 2012)", "note": "The campaign covered roughly 360,000 compounds. About 1,300 (0.36%) were called active. The sample holds actives, similar compounds and a random draw of the others, so the mix is not that of the screen. Values without a mark were called inactive. No stated cut-off is given here; in the data, active means inhibition above about 19%; inactive means the rest.", "data": [{"tested_on": "T-cell receptor (TCR)", "test": "inhibitors of human TCR-CD3 interaction, primary screen, biochemical, fluorescence, TAMRA-labeled TCR probe (AID 651800);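 further: recombinant mutant TCR 2C K166C tagged with TAMRA read by polarization; 0% = receptor in buffer alone and 100% = receptor with positive control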", "conditions": "at 9.4 µM, hits give high values", "values": [{"smiles": "NC(=O)c1ncn([C@@H]2O[C@H](C(=O)O)[C@@H](O)[C@H]2O)n1", "inhibition": "6.54%"}, {"smiles": "COc1ccc(C(=O)NC(=S)NNC(=O)CCc2ccccc2)cc1", "inhibition": "101% (active)"}, {"smiles": "CCOC(=O)c1c(N)c(C#N)nn1-c1ccccc1C(=O)OC", "inhibition": "-3.5%"}, {"smiles": "COc1ccc(/C=C/c2c(-c3cccc(C)c3)oc3ccc(-c4ccc5c(c4)OCO5)cc23)cc1", "inhibition": "-3.78%"}, {"smiles": "COc1cccc2c1C(=O)c1c(O)c3c(c(O)c1C2=O)CC(O)(C(C)=NNC(=O)c1ccc(Cl)c(Cl)c1)CC3OC1CC(N)C(O)C(C)O1", "note": "(stereo unspecified)", "inhibition": "158% (active)"}, {"smiles": "CCCC1OC23CCCCC2C(C#N)(C#N)C1(C#N)C(=N)O3", "note": "(stereo unspecified)", "inhibition": "24.9% (active)"}, {"smiles": "CCc1c(-c2ccccc2OC)ncn1CCc1ccccc1OC", "inhibition": "7.58%"}, {"smiles": "CN1C(=O)C2CC(O)C(SC3CC4C(=O)N(C)C(=O)C4CC3O)CC2C1=O", "note": "(stereo unspecified)", "inhibition": "0.12%"}, {"smiles": "CC1(C)OC(=O)C2=C(CC(CCc3ccccc3)OC2c2ccc(Cl)cc2)O1", "note": "(stereo unspecified)", "inhibition": "0.34%"}, {"smiles": "Cc1cc(=O)n2[nH]c(-c3sccc3-n3c(C)ccc3C)cc2n1", "inhibition": "-6.69%"}, {"smiles": "COC(=O)[C@]12C[C@H](CC(=O)NCCCCc3ccccc3)C(=O)N(Cc3ccc4c(c3)OCO4)C1=C[C@H](C(C)(C)C)O[C@@H]2C", "inhibition": "-0.56%"}, {"smiles": "COc1cc(OC)cc(C(=O)NCCSCc2ccco2)c1", "inhibition": "2.08%"}, {"smiles": "CC(=O)N(C)c1ccc(NC(=O)Nc2cccc3ccccc23)cc1", "inhibition": "-3.94%"}, {"smiles": "O=C(CCNC(=O)c1ccccc1Cl)NN=Cc1ccco1", "inhibition": "-5.52%"}, {"smiles": "CCOC(=O)c1ccc(NC(=O)CNC(=O)c2ccco2)cc1", "inhibition": "-5.65%"}, {"smiles": "COc1ccccc1N(CC(=O)N/N=C(\\C)c1ccccc1O)S(=O)(=O)c1ccc(C)cc1", "inhibition": "26.6% (active)"}, {"smiles": "CC1CCN(C(=O)c2ncn3c2C(=O)N[C@@H](C)C3)CC1", "inhibition": "3.49%"}, {"smiles": "Cc1ccccc1C(=O)NNC(=O)CN1C(=O)c2ccccc2C1=O", "inhibition": "-5.72%"}, {"smiles": "CC(=O)c1ccc(S(=O)(=O)NCC2CCN(C(=O)C(=O)c3cccs3)CC2)cc1", "inhibition": "-11.4%"}, {"smiles": "COc1ccc(N2CCN(C(=O)COc3ccc4c(C)cc(=O)oc4c3)CC2)cc1", "inhibition": "4.22%"}, {"smiles": "COc1ccc(CNS(=O)(=O)c2cc(Br)ccc2Br)cc1", "inhibition": "1.49%"}, {"smiles": "O=S1(=O)c2ccc(Br)cc2-n2nncc2CN1Cc1cccc(Cl)c1", "inhibition": "3.21%"}, {"smiles": "O=C(N/N=C/c1ccc(Br)o1)c1cncc(Br)c1", "inhibition": "-0.44%"}, {"smiles": "CCCCCCc1cc2cc(-c3nnc(-c4cccc(OC)c4)o3)c(=O)oc2cc1O", "inhibition": "-0.99%"}, {"smiles": "COC(=O)[C@H](CC(C)C)NS(=O)(=O)c1c(F)cccc1F", "inhibition": "-1.84%"}, {"smiles": "Cc1c(CCC(=O)O)c(=O)oc2c(C)c(OCc3ccccc3Cl)ccc12", "inhibition": "-7.63%"}, {"smiles": "O=C1[C@@H](c2ccccc2)[C@@H](c2ccccc2)N1c1ccccc1", "inhibition": "4.73%"}, {"smiles": "COc1ccccc1-c1ccc([C@@H]2C[C@H]3[C@H](CON3C)CN2S(=O)(=O)c2cc(Cl)cc(Cl)c2)cc1", "inhibition": "-0.88%"}, {"smiles": "COC(=O)c1c(-c2ccc(OC)cc2)c2c(c3c4ccccc4n(S(=O)(=O)c4ccc(C)cc4)c13)C(=O)N(C)C2", "inhibition": "0.77%"}, {"smiles": "COC(=O)C1=C(C)N(Cc2cccc(C(F)(F)F)c2)C(=NCc2cccc(C(F)(F)F)c2)NC1c1ccccc1C(F)(F)F", "note": "(stereo unspecified)", "inhibition": "7%"}, {"smiles": "Cc1[nH]c2ccccc2c1CC(=O)Nc1ccc(Nc2cccnc2)c(-c2cccc(Cl)c2)c1", "inhibition": "7.27%"}, {"smiles": "C=CC1=CCN(S(=O)(=O)C(C)(C)C)[C@@H]1CCO", "inhibition": "5.24%"}, {"smiles": "CSc1ccc(Oc2cccc3c2S(=O)(=O)N([C@H](C)c2ccccc2)C[C@@H](COCc2ccccc2)O3)cc1C", "inhibition": "11.5%"}, {"smiles": "CCN(CC)c1ccc(C(=O)N/N=C(\\C)c2cccc(OC)c2)cc1", "inhibition": "6.48%"}, {"smiles": "NC1=CC(=O)C(=O)c2cccnc21", "inhibition": "23.6% (active)"}, {"smiles": "Cc1c(Cl)cccc1NC(=O)CCC(=O)N/N=C/c1ccco1", "inhibition": "1.69%"}, {"smiles": "O=C(C(=O)N1CCC(CNC(=O)c2cccnc2Cl)CC1)c1cccs1", "inhibition": "0.67%"}, {"smiles": "COC(=O)Cc1nnn2c1[C@H](C)[C@H](c1ccccc1[N+](=O)[O-])OCC2", "inhibition": "1.45%"}, {"smiles": "CCn1c(=S)[nH]c2cc(S(=O)(=O)N3CCOCC3)ccc21", "inhibition": "1.36%"}, {"smiles": "Cc1cc(C(=O)CCC(=O)NNC(=O)c2ccccc2O)c(C)s1", "inhibition": "25.6% (active)"}, {"smiles": "COc1ccccc1C(CNC(=O)c1ccc(C)c(S(=O)(=O)N2CCCCC2)c1)N(C)C", "note": "(stereo unspecified)", "inhibition": "-9.01%"}, {"smiles": "O=C(NN=Cc1ccco1)C(=O)Nc1ccc(Cl)c([N+](=O)[O-])c1", "inhibition": "3.53%"}, {"smiles": "O=S(=O)(c1cccs1)N1CCCc2nc(-c3ccc(Br)cc3)ccc21", "inhibition": "3.53%"}, {"smiles": "CCN(CC)CCCC(C)n1c2nc(=O)[nH]c(=O)c-2nc2cc(Cl)ccc21", "note": "(stereo unspecified)", "inhibition": "54.6% (active)"}, {"smiles": "CN1CCCc2nc(-c3ccccc3)ccc21", "inhibition": "3.5%"}, {"smiles": "C[C@@H](CN1C2=NC[C@@H](Cc3ccccc3)N2C[C@H]1Cc1ccc(O)cc1)NC(=O)CCC1CCCCC1", "inhibition": "-8.44%"}, {"smiles": "CC(C)[C@@H](C)/C=C/[C@@H](C)[C@H]1CC[C@@H]2[C@]1(C)CCC1[C@]23C=C[C@]2(C[C@@H](O)CC[C@]12C)N(c1ccc([N+](=O)[O-])cn1)O3", "note": "(stereo partly specified)", "inhibition": "0.39%"}, {"smiles": "Oc1ccc(N=Cc2sc3ccccc3c2Cl)cc1", "inhibition": "89.3% (active)"}, {"smiles": "CNC(=S)NNC(=O)c1cccn(Cc2ccccc2)c1=O", "inhibition": "45.4% (active)"}, {"smiles": "COc1ccc(-c2ccc3c(n2)CCCN3S(=O)(=O)c2ccc(C)cc2)cc1", "inhibition": "-3.11%"}, {"smiles": "COC(=O)c1ccc(-c2c(-c3ccccc3)ncc3cc(OC)c(OC)cc23)cc1", "inhibition": "-0.95%"}]}]}
